From PubChem BioAssay (NCI)
About 79,000 compounds went through this panel and 15% of them were active in at least one assay; those are over-represented in the sample as a whole. Values without a mark were called inactive. Calls of active or inactive are those of the source. No stated cut-off is given here; in the data, active means growth inhibition above about 70%; inactive means the rest.

assay: NCI Yeast Anticancer Drug Screen. Data for the rad50 strain (AID 155);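 further: 0% = growth of vehicle-only cultures of the same strain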; conditions: S. cerevisiae rad50 strain growth inhibition; at 50.0 µM; stronger effect = higher value
Description: Growth inhibition of yeast strains with defined genetic alterations is measured as a screen for potential anti-cancer activity. Selected strains with alterations in DNA damage repair or cell cycle control were exposed to compounds and growth inhibition was measured relative to vehicle treated controls. The strain used in this assay is rad50

For `CC(C)=CCc1cc(C2COc3cc4c(c(O)c3C2=O)C=CC(C)(C)O4)c(O)cc1O` (stereo not given), the growth inhibition was 91.3% (active).

Going from `C=CC(COC(=O)C(C)(C)OC(C)=O)c1ccc(OC(=O)C(C)C)c(OC)c1` (stereo not given) to `COC(=O)c1ccc(NC(=O)O/N=C(\Cl)C(C)C)cc1`, the growth inhibition falls from -12.3% to -21.6%.

Compared with `Clc1ccc(C(c2cccs2)N2CCNCC2)cc1` (stereo not given), `NC1N=C(c2ccc(Cl)cc2)C2=C(N1)c1ccccc1CC2` (stereo not given) is lower in growth inhibition: 5.45% for the first, -7.1% for the second.

Compared with `Cc1ccc(S(=O)(=O)Nc2ccccc2C2Nc3ccccc3C(=O)O2)cc1` (stereo not given), `Cc1ccc(S(=O)(=O)N2CCC(O)(c3ccccc3)CC2)cc1` is higher in growth inhibition: -23.5% for the first, -3.05% for the second.

First: Cc1cc2nn(C3CCCO3)nc2cc1C (stereo not given)
Second: C(=N\n1cnnc1)/c1ccc2c(c1)CCC2
The growth inhibition of the first is higher: -10.6% for the first, -21.6% for the second.

Compared with `Cn1c(=S)sc2ccc3ccccc3c21`, `C#Cc1c(-c2c[nH]c3ccccc23)ccc[n+]1C` is higher in growth inhibition: -17.4% for the first, -12.5% for the second.

First: O=C(CC(CC(=O)c1ccccc1)c1ccco1)c1ccccc1
Second: O=C(/C(=N/N=C\c1ccc([N+](=O)[O-])cc1)c1ccccc1)c1ccccc1
The growth inhibition of the first is higher: 2.6% for the first, -10.6% for the second.

Compared with `O=C(O)CSCc1nc2ccccc2[nH]1`, `CC1=NN(c2ccccc2)C(=O)C1CCC#N` (stereo not given) is higher in growth inhibition: -10.8% for the first, 10.6% for the second.

Compared with `N#C/C(=C1C=C(Br)/C(=N\O)C=C\1Cl)c1ccc(Cl)cc1`, `CC[n+]1c(C)n(Cc2ccc(C(=O)O)cc2)c2cc(F)ccc21` is lower in growth inhibition: 30.9% for the first, -10.8% for the second.

Compared with `CC1CC2(OC2C)C(=O)OC2CCN(C)C/C=C(/COC(=O)C1(C)O)C2=O` (stereo not given), `O=C(O)c1cn(C2CC2)c2cc(N3CCNCC3)c(F)cc2c1=O` is higher in growth inhibition: 2.3% for the first, 8.9% for the second.

Going from `O=C(/C=C(\[O-])c1ccccc1)CCCCCCC(=O)/C=C(\[O-])c1ccccc1.O=C(/C=C(\[O-])c1ccccc1)CCCCCCC(=O)/C=C(\[O-])c1ccccc1.O=C(/C=C(\[O-])c1ccccc1)CCCCCCC(=O)/C=C(\[O-])c1ccccc1.[Nd+3].[Nd+3]` to `O=C(/C=C(\[O-])c1ccccc1)CCCCCCC(=O)/C=C(\[O-])c1ccccc1.O=C(/C=C(\[O-])c1ccccc1)CCCCCCC(=O)/C=C(\[O-])c1ccccc1.O=C(/C=C(\[O-])c1ccccc1)CCCCCCC(=O)/C=C(\[O-])c1ccccc1.[Y+3].[Y+3]`, the growth inhibition falls from 26.4% to 7.3%.

Compared with `Cc1nc2c(Cl)cc(Cl)c(Cl)c2s1`, `Fc1ccc(Nc2nc(Cl)c3[nH]cnc3n2)cc1Cl` is higher in growth inhibition: 9.65% for the first, 11.5% for the second.

First: OCc1ccccn1
Second: S=C(NNc1ccccc1)NC1CCCCC1
The growth inhibition of the first is lower: -10.7% for the first, 7.35% for the second.

First: O=Cc1ccc2c(c1Cl)C(=O)c1ccccc1C2=O
Second: COc1cc(/C=N/N2C(=O)c3ccccc3C2=O)ccc1O
The growth inhibition of the first is higher: 51% for the first, 26.8% for the second.

Going from `CCCCCCCCOC(=O)C(=O)C(C#N)c1ccccc1` (stereo not given) to `O=[N+]([O-])c1cccc(S(=O)(=O)OCCOc2ccccc2)c1`, the growth inhibition rises from 6.95% to 30.7%.

Compared with `CCCN1CCc2cc(OC)c(OC)cc2C1Cc1ccc(OC)c(OC)c1` (stereo not given), `COc1c(OC)c(OC)c2c(c1OC)c(=O)c1ccccc1n2C` is higher in growth inhibition: -13.8% for the first, 12.6% for the second.

Going from `Cc1ccc(N2C(=O)CC(Sc3ccccc3N)C2=O)cc1` (stereo not given) to `Cc1ccc(N2CSC(=S)N(c3ccc(C)cc3)C2)cc1`, the growth inhibition falls from -8.75% to -10.4%.

Going from `COc1ccc(-c2cc(=O)c3c(C)cc(O)cc3o2)cc1` to `Nc1cc(S(=O)(=O)c2ccc(O)c(N)c2)ccc1O`, the growth inhibition rises from -9.4% to 5.1%.

First: CC(=O)C1=C(C)N2C(=NC3=C(CCc4ccccc43)C2c2ccc(Cl)cc2)S1 (stereo not given)
Second: CCOC(=O)/C=C(\C)Nc1ccc(F)cc1
The growth inhibition of the first is higher: 25.9% for the first, -0.5% for the second.

Compared with `CCC(c1ccc(N(C)C)cc1)C1NC(=S)NC1=O` (stereo not given), `CCN(CC)c1cc(C(C)(C)C)cc(C(C)(C)C)c1` is higher in growth inhibition: -4.2% for the first, 0.45% for the second.

In the case of `CC(=O)CC1CCCC(CC(C)=O)N1C` (stereo not given), the growth inhibition was -9.3%.
